Laboratory results taken from the supplement of paper PMC10849652.
Of roughly 7,900 targets only a part is listed; those with a hit were picked by preference. About 0.6% of all pairs of compound and target were hits. A number with no mark means an inactive call.

Compound: C1=CC(=CC=C1C2=NC3=C(N2)C=C(C=C3)C(=O)N)OC4=CC=C(C=C4)Cl
Experiment: log2 fold change, soluble protein after heating vs DMSO (PISA); higher = thermal stabilisation; K562 cells, 10 uM, 30 min; active = over 0.2 and 3.5 SD of the protein, either way, in both replicates (recomputed)
Outline: (§1)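 K562 cells at 2×10^6 cells/mL were treated with 10 μM compound for 30 min. Aliquots were heated for 3 min across 48°C-58°C, pooled, and extracted in PBS with 0.5% NP-40 at 4°C; soluble protein was the supernatant after 21,000xg for 90 min. Soluble protein was quantified by TMTpro 16plex LC-MS/MS with channel sums equalised, and reported as log2 fold change in thermal stability against DMSO controls, with values from duplicates.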

Sequence of UniProt O00506 (O00506 whole entry, looked up): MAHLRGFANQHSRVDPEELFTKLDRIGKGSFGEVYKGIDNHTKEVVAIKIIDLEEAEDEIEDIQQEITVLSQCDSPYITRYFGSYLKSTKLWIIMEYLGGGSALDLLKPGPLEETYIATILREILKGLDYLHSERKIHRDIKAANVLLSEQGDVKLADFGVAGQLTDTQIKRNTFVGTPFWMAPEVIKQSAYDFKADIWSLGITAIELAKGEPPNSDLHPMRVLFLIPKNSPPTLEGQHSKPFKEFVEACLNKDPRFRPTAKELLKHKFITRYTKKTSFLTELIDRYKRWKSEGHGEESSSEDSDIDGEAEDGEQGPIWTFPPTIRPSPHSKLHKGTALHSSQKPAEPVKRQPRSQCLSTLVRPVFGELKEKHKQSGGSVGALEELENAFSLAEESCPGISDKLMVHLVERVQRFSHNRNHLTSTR
Sequence of UniProt O95149 (O95149 whole entry, looked up): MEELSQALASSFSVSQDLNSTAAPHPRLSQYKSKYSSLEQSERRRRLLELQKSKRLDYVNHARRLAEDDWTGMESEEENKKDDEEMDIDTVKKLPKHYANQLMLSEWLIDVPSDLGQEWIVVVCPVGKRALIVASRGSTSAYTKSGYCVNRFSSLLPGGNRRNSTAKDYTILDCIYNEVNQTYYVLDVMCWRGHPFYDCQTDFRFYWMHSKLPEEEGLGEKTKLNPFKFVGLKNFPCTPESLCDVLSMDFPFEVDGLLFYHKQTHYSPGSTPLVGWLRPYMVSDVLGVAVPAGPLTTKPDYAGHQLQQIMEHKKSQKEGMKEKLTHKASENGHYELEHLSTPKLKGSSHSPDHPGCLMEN
Sequence of UniProt Q01085 (Q01085 whole entry, looked up): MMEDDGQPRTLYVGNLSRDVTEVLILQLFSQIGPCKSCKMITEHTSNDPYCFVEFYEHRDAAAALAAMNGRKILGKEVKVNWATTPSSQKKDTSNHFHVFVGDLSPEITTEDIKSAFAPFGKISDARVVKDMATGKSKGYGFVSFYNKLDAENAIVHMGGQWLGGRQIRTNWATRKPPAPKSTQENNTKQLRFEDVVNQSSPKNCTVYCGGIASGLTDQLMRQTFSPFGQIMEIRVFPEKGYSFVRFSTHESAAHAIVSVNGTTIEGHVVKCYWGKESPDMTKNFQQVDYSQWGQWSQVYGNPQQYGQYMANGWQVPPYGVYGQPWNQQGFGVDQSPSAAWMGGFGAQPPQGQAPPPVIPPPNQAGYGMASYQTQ
Sequence of UniProt O15198 (O15198 whole entry, looked up): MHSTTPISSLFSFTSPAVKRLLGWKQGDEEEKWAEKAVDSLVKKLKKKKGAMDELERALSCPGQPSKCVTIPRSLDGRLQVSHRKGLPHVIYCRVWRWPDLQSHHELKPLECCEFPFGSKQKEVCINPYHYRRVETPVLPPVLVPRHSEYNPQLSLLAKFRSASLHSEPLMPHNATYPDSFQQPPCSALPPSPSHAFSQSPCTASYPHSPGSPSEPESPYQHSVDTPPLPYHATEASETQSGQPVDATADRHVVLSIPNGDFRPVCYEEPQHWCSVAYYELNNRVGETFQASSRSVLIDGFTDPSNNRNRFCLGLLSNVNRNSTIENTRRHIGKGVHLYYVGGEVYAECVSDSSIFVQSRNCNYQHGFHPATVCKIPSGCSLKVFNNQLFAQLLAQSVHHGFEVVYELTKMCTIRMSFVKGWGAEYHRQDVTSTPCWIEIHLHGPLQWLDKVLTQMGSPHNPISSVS
Sequence of UniProt P51692 (P51692 whole entry, looked up): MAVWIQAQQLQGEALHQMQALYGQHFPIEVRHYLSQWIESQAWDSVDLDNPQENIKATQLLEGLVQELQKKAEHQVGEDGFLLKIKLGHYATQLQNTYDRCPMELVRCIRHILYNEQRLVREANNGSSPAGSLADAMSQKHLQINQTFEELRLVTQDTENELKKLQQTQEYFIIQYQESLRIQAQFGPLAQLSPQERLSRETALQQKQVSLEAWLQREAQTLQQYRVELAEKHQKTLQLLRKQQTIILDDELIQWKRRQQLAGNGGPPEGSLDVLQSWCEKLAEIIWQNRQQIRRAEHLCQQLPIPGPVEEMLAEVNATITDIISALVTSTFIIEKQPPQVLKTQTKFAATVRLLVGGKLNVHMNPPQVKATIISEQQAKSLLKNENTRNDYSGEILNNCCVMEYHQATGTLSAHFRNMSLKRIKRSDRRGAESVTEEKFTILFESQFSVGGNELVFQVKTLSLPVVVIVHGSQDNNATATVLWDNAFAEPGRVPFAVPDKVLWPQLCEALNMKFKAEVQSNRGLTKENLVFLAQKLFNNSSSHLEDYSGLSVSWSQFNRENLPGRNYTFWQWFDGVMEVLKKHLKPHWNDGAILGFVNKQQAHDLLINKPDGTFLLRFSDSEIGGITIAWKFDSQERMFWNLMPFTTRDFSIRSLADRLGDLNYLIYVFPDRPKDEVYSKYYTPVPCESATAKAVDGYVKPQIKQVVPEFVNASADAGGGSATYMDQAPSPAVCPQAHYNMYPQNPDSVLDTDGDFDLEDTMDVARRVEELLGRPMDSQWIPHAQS
Sequence of UniProt Q6XR72 (Q6XR72 whole entry, looked up): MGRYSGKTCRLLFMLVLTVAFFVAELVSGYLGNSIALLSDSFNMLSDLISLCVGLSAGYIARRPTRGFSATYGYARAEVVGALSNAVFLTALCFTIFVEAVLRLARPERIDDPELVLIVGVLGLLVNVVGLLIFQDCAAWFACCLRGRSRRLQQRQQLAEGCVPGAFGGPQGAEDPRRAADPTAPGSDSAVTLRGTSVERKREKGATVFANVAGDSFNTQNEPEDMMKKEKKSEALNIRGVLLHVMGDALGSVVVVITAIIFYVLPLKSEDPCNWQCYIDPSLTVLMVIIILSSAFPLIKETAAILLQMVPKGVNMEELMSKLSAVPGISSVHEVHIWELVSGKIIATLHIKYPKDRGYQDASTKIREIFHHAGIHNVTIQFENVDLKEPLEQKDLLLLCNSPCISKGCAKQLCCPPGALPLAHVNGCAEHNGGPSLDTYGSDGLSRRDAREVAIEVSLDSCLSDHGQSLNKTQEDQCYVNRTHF
Sequence of UniProt Q15005 (Q15005 whole entry, looked up): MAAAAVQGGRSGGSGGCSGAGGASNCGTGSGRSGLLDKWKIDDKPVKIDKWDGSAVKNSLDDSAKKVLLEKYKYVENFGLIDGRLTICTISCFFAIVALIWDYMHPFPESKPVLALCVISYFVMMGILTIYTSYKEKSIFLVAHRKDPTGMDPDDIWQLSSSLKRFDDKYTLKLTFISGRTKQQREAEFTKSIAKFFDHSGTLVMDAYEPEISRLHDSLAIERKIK
Sequence of UniProt Q01130 (Q01130 whole entry, looked up): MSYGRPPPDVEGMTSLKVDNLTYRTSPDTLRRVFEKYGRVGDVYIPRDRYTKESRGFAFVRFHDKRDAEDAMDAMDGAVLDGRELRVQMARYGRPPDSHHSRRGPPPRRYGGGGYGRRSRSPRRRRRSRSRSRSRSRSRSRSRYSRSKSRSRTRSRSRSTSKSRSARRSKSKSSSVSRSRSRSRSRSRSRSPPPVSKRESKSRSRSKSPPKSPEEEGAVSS
Sequence of UniProt P27105 (P27105 whole entry, looked up): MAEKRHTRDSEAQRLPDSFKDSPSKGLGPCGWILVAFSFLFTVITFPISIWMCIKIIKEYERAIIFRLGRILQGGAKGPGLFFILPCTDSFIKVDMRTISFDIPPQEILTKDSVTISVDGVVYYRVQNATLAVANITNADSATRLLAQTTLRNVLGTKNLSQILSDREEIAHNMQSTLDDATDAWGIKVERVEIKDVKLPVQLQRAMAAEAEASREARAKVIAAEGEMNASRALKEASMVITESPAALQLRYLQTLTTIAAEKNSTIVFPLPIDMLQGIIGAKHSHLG
Sequence of UniProt Q9UDY2 (Q9UDY2 whole entry, looked up): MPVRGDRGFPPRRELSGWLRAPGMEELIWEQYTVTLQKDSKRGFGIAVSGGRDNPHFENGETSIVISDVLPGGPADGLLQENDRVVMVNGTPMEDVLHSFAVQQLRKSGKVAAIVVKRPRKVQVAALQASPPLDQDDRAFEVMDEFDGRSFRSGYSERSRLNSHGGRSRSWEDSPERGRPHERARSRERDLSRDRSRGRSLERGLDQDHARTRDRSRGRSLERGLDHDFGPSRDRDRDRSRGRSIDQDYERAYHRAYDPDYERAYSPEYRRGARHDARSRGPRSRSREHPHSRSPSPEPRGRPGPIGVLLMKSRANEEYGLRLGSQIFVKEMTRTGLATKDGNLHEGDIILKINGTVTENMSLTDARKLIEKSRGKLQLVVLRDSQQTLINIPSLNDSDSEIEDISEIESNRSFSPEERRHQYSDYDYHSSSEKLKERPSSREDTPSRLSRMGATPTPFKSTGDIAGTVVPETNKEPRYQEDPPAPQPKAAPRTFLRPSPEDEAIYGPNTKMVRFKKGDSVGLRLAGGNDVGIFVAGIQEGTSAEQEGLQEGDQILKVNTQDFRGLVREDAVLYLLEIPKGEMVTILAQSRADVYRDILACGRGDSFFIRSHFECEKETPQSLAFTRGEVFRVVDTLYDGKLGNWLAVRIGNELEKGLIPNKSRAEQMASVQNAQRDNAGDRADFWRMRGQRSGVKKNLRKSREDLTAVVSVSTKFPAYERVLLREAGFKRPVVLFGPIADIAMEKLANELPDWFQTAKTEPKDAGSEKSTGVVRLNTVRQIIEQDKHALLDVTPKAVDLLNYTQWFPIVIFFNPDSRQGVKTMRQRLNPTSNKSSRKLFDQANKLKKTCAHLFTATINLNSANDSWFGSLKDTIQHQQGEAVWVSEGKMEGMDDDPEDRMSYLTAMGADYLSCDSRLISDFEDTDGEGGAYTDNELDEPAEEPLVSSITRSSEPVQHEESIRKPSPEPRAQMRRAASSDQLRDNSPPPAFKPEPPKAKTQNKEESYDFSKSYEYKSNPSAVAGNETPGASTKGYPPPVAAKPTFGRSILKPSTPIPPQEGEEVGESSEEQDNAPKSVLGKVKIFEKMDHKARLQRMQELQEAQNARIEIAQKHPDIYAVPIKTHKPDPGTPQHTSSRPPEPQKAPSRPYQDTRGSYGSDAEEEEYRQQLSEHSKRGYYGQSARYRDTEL

SLC30A10 (UniProt Q6XR72) and STK25 (UniProt O00506) are within 0.2 log units of each other in log2 fold change: 0.001 for the first, -0.009 for the second.

SNUPN (UniProt O95149) and SLC7A6 (UniProt Q92536) are within 0.2 log units of each other in log2 fold change: -0.019 for the first, 0.026 for the second.

SMAD9 (UniProt O15198) and TJP2 isoform 7 (UniProt Q9UDY2) are within 0.2 log units of each other in log2 fold change: -0.055 for the first, 0.006 for the second.

SLC30A7 (UniProt Q8NEW0) and STOM (UniProt P27105) are within 0.2 log units of each other in log2 fold change: 0.006 for the first, 0.1 for the second.

STAT5B (UniProt P51692) and SPCS2 (UniProt Q15005) are within 0.2 log units of each other in log2 fold change: 0.071 for the first, -0.043 for the second.

SMAP2 (UniProt Q8WU79) and TIAL1 isoform 2 (UniProt Q01085) are within 0.2 log units of each other in log2 fold change: -0.032 for the first, 0 for the second.

STAT6 (UniProt P42226) and SLC6A6 (UniProt P31641) are within 0.2 log units of each other in log2 fold change: 0.018 for the first, -0.005 for the second.

SRSF2 (UniProt Q01130) showed a log2 fold change of 0.02.

Compound: C1=CC2=C(C=CC(=C2)/C=C\3/C(=O)NC(=NCC4=CC=CS4)S3)N=C1
Experiment: as above
Outline: as §1

SPPL2B (UniProt Q8TCT7) and STK4 (UniProt Q13043) are within 0.2 log units of each other in log2 fold change: 0.081 for the first, 0.04 for the second.

SMG1 (UniProt Q96Q15) and STK38L (UniProt Q9Y2H1) are within 0.2 log units of each other in log2 fold change: -0.029 for the first, -0.015 for the second.

TGFBRAP1 (UniProt Q8WUH2) and SLC9A6 isoform 2 (UniProt Q92581) are within 0.2 log units of each other in log2 fold change: 0.084 for the first, -0.009 for the second.

SLC35A1 (UniProt P78382) and TFR2 (UniProt Q9UP52) are within 0.2 log units of each other in log2 fold change: 0.082 for the first, 0.018 for the second.

TERF2IP (UniProt Q9NYB0) and SUGP1 (UniProt Q8IWZ8) are within 0.2 log units of each other in log2 fold change: 0.022 for the first, -0.01 for the second.

SURF1 (UniProt Q15526) and STARD7 (UniProt Q9NQZ5) are within 0.2 log units of each other in log2 fold change: -0.045 for the first, 0.031 for the second.

STEAP3 isoform 2 (UniProt Q658P3) and ST6GAL1 (UniProt P15907) are within 0.2 log units of each other in log2 fold change: 0.053 for the first, -0.033 for the second.

SPIRE1 (UniProt Q08AE8) and SLC27A1 (UniProt Q6PCB7) are within 0.2 log units of each other in log2 fold change: 0.11 for the first, 0.061 for the second.

SPG21 (UniProt Q9NZD8) and SRP72 (UniProt O76094) are within 0.2 log units of each other in log2 fold change: -0.045 for the first, 0.066 for the second.

SLC38A7 (UniProt Q9NVC3) and SLK isoform 2 (UniProt Q9H2G2) are within 0.2 log units of each other in log2 fold change: 0.024 for the first, 0.043 for the second.

TIPRL (UniProt O75663) and STX17 (UniProt P56962) are within 0.2 log units of each other in log2 fold change: 0.049 for the first, 0.041 for the second.

STIM1 (UniProt Q13586) and SLC30A10 (UniProt Q6XR72) are within 0.2 log units of each other in log2 fold change: 0.039 for the first, 0.077 for the second.

STK25 (UniProt O00506) and SNUPN (UniProt O95149) are within 0.2 log units of each other in log2 fold change: 0.021 for the first, 0.069 for the second.

SLC7A6 (UniProt Q92536) and SMAD9 (UniProt O15198) are within 0.2 log units of each other in log2 fold change: -0.001 for the first, 0 for the second.

TJP2 isoform 7 (UniProt Q9UDY2) and SLC30A7 (UniProt Q8NEW0) are within 0.2 log units of each other in log2 fold change: 0.029 for the first, -0.086 for the second.

STOM (UniProt P27105) and STAT5B (UniProt P51692) are within 0.2 log units of each other in log2 fold change: 0.054 for the first, 0.028 for the second.

SPCS2 (UniProt Q15005) and SMAP2 (UniProt Q8WU79) are within 0.2 log units of each other in log2 fold change: 0.011 for the first, -0.029 for the second.

TIAL1 isoform 2 (UniProt Q01085) and STAT6 (UniProt P42226) are within 0.2 log units of each other in log2 fold change: 0.02 for the first, 0.022 for the second.

SLC6A6 (UniProt P31641) and SRSF2 (UniProt Q01130) are within 0.2 log units of each other in log2 fold change: 0.003 for the first, -0.029 for the second.
